Results filed as inconclusive are left out. A call without a number means that no potency is given here. A structure can be active in one record and inactive in another. Activity calls are given as the source filed them. Unless noted, calls come from the whole dose curve; as a rule, active = well fitted curve in the direction sought with a large enough effect; inconclusive = small, poorly fitted or top-dose-only effect, or another doubt; inactive = no such curve, though single readings can be large; an effect the other way counts as inactive or inconclusive.
Key:
[1] = molecular target: Tumor susceptibility gene 101 protein (Homo sapiens) (UniProt Q99816); test: qHTS Validation Assay for Iinhibitors of HIV-1 Budding by Blocking the Interaction of PTAP/TSG101 (AID 485342; calls by dose curve)
Chain of Tumor susceptibility gene 101 protein (Homo sapiens) (Q99816 whole entry, looked up, the tested form may be a part): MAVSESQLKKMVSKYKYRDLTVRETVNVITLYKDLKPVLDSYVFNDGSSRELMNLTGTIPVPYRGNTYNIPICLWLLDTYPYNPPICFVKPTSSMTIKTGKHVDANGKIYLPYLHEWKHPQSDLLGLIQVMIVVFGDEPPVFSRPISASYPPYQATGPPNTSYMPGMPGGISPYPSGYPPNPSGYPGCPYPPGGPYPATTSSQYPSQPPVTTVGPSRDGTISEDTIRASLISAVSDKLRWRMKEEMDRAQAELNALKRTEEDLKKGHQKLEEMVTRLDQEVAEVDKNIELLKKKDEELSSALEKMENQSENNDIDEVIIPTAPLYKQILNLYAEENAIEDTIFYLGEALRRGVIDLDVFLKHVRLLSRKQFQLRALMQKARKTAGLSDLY
Summary of the method: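 Binding of a FITC-tagged PTAP-motif peptide (50 nM) to the Tsg101 binding domain (10 uM) is monitored by fluorescence polarization. Compounds are pin-delivered before peptide addition, and incubation runs 20 min at room temperature.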

[2] = qHTS Validation Assay to Find Inhibitors of Chronic Active B-Cell Receptor Signaling (AID 485345; active = well fitted curve in the direction sought with a large enough effect in the main read-out, with a control signal flat, not every such curve was filed as active)
Summary of the method: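 TMD8 ABC-DLBCL cells stably carrying doxycycline-inducible IkappaBalpha–green luciferase fusion plus unfused red luciferase; compounds 46 uM to 3 nM, 4 h at 37C with doxycycline. Corrected green/red luminescence ratio normalized to 10 uM MG-132 and basal cell wells; curves fitted.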

[3] = molecular target: Beta-2 adrenergic receptor (Homo sapiens) (UniProt P07550); test: qHTS validation assay of beta-arrestin-biased ligands of beta2-adrenergic receptor (AID 485366)
Chain of Beta-2 adrenergic receptor (Homo sapiens) (P07550 whole entry, looked up): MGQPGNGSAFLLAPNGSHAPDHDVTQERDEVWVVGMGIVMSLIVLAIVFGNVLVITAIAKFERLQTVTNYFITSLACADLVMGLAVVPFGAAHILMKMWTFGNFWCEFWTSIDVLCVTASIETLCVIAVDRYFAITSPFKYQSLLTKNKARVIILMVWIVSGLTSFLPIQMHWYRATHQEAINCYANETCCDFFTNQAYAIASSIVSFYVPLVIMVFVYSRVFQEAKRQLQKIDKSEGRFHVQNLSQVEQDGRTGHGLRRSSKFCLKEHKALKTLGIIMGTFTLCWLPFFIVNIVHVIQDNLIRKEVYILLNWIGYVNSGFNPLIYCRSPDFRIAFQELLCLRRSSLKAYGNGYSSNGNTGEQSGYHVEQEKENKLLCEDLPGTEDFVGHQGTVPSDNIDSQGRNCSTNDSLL
Summary of the method: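 Luminescence from a tTA-responsive luciferase, induced when recombinant beta-arrestin is recruited to recombinant beta2-AR, served as the agonism signal. Cells were exposed to compound for 18 hr at 37 degrees C; titrations spanned up to 46 microM.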

[4] = molecular target: ATP-dependent 6-phosphofructokinase (Trypanosoma brucei brucei) (UniProt O15648); test: qHTS Validation Assay to Find Inhibitors of T. brucei phosphofructokinase (AID 485368); note: potency is the fitted concentration of half-maximal effect
Summary of the method: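 Activity was normalized between 1x (1.25 nM) PFK wells as no inhibition and enzyme-free wells as full inhibition, from luminescence after ADP-Glo detection of ADP made from 0.5 mM F6P and 0.1 mM ATP over 45 min.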

[5] = molecular target: Thioredoxin reductase 1, cytoplasmic (Rattus norvegicus) (UniProt O89049); test: qHTS Assay for Substrates of Mammalian Selenoprotein Thioredoxin Reductase 1 (TrxR1) (AID 488772);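 note: NADPH fluorescence in the first read after selenite addition and not the 8 min delta; series mostly up to about 57 µM; a drop in NADPH fluorescence below the no-compound background marks a TrxR1 substrate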
Summary of the method: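 Quantitative HTS in Tris-HCl buffer at pH 7.5 with EDTA and Tween-20, using rat TrxR1, 400 uM NADPH and 400 uM selenite (final). A fall in initial NADPH fluorescence relative to background marked substrate behaviour.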

[6] = molecular target: Thioredoxin reductase 1, cytoplasmic (Rattus norvegicus) (UniProt O89049); test: qHTS Assay for Inhibitors of Mammalian Selenoprotein Thioredoxin Reductase 1 (TrxR1) (AID 488773); conditions: Potency: inhibition; note: nearly all actives have a fitted effect of over 40% in size; note: potency is the fitted concentration of half-maximal effect
Summary of the method: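 Steps: enzyme (90 nM) plus NADPH (400 uM final), 5 min at ~22 deg C; compound added, 15 min; selenite (400 uM final) added; fluorescence followed for 8 min. Concentration-response curves derived from the normalized delta values.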

[7] = molecular target: M-phase phosphoprotein 8 (Homo sapiens) (UniProt Q99549); test: qHTS Validation Assay for Inhibitors for MPP8 Chromodomain Interactions with Methylated Histone Tails (AID 488949); note: nearly all actives have a fitted effect of over 55% in size; note: potency is the fitted concentration of half-maximal effect
Chain of M-phase phosphoprotein 8 (Homo sapiens) (Q99549 whole entry, looked up): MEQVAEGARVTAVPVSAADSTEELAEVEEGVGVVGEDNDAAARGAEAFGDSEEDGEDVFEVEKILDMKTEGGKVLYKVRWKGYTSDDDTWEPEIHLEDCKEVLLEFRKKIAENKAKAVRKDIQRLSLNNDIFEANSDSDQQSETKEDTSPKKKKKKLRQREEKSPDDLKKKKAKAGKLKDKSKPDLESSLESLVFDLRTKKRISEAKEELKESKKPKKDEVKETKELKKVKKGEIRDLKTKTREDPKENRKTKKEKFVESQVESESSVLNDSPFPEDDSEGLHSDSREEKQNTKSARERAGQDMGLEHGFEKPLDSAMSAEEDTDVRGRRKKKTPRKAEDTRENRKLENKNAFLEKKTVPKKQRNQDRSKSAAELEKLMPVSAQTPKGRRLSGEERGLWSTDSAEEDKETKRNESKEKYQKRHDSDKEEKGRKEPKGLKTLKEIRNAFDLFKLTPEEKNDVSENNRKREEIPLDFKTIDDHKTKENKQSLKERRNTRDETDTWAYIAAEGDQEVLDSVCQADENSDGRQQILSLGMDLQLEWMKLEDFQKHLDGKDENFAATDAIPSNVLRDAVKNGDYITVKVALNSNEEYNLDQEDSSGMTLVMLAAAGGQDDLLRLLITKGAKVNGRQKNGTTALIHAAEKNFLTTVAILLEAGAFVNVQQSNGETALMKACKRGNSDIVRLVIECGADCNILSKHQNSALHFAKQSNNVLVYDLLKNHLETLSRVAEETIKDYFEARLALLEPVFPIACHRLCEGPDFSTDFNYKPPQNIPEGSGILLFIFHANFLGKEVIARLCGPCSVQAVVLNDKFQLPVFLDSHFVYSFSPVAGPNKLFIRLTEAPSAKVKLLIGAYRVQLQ
Summary of the method: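 50 nM MPP8 + 50 nM b-H3K9me3 peptide, PBS pH 7.4/0.01% Tween-20, 30 min RT; + cpd 30 min RT; + AlphaScreen donor/Ni-chelate acceptor beads 10 ug/mL final, 30 min dark; luminescence read.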

[8] = molecular target: Chromobox protein homolog 1 (Homo sapiens) (UniProt P83916); test: qHTS Validation Assay for Inhibitors of HP1-beta Chromodomain Interactions with Methylated Histone Tails (AID 488953); note: nearly all actives have a fitted effect of over 50% in size; note: potency is the fitted concentration of half-maximal effect
Chain of Chromobox protein homolog 1 (Homo sapiens) (P83916 whole entry, looked up): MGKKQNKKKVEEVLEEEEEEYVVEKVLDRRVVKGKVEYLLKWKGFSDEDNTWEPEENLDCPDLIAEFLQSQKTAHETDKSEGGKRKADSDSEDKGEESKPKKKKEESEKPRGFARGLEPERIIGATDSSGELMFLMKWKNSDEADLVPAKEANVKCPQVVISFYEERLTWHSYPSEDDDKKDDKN
Summary of the method: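 HP1-beta (50 nM) preformed 30 min with biotinylated H3(1-18)K9me3 peptide (50 nM) in PBS pH 7.4, 0.01% Tween-20. Compounds added for 30 min at room temperature. Complex disruption read by AlphaScreen with streptavidin donor/nickel chelate acceptor beads (10 ug/mL each).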

[9] = molecular target: Methanococcus maripaludis chaperonin (MmCpn) (UniProt Q6LX38); test: High-Throughput Screening for Modulators of Cytosolic Chaperonin Activity: MmCpn Primary Screen (AID 488978);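 note: 50 nM MmCpn enzyme hydrolysing 30 µM ATP at 37 °C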
Chain of Methanococcus maripaludis chaperonin (MmCpn) (Q6LX38 1-543): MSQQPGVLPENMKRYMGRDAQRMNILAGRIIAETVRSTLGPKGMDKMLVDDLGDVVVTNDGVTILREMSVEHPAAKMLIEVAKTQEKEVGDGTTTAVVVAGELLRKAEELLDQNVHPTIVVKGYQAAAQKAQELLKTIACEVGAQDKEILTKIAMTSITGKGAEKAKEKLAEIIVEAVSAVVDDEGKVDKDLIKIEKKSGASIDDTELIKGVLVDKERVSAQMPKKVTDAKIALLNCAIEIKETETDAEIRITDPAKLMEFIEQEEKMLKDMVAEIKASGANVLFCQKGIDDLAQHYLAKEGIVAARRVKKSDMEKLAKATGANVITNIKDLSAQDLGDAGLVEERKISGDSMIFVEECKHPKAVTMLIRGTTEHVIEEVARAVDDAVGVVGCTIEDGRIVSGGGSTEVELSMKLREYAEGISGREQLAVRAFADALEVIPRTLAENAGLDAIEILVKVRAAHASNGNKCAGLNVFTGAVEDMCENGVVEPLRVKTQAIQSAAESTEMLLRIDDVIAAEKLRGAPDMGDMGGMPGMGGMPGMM
Summary of the method: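 Steps: chaperonin 50 nM final; add compound, 5 min RT; start with ATP, 30 uM final; hold 10 min at 37C; add ADP Transcreener HTRF reagent, 5 min; read ex 320, em 590 and 665 nm.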

[10] = molecular target: Transient receptor potential cation channel subfamily V member 1 (Homo sapiens) (UniProt Q8NER1); test: HTS Assay for Compounds that Act as Enhancers of the Vanilloid Receptor 1 (AID 488979)
Chain of Transient receptor potential cation channel subfamily V member 1 (Homo sapiens) (Q8NER1 whole entry, looked up): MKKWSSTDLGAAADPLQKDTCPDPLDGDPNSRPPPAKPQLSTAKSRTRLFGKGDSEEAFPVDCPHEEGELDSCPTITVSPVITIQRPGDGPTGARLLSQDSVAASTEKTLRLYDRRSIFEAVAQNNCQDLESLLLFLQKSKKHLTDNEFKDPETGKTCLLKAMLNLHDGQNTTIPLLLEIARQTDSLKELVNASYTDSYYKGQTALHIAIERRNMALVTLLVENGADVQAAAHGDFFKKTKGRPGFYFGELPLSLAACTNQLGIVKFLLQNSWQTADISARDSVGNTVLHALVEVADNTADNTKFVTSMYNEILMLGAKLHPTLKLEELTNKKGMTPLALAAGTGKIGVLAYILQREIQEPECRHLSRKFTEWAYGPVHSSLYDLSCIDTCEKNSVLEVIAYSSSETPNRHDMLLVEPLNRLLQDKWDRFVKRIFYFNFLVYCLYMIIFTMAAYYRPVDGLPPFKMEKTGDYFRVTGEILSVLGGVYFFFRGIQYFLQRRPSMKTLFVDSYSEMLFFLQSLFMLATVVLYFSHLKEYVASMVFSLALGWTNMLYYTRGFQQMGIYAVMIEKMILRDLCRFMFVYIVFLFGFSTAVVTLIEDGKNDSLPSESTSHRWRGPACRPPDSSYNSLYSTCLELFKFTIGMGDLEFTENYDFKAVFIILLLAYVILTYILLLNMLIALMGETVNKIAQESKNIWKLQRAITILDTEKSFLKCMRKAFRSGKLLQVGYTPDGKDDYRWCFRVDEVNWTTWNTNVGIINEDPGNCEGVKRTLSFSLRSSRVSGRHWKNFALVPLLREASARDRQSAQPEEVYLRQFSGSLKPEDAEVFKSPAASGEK
Summary of the method: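 TRPV1 cells loaded with Fluo-8 calcium dye; compound added and Ca2+ signal (ex 480/em 520 nm) followed 3 min, then capsaicin at EC20 added and read 2 more min to detect enhancement.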

[11] = molecular target: Thyrotropin receptor (Homo sapiens) (UniProt P16473); test: qHTS Assay for Antagonists of the Thyroid Stimulating Hormone Receptor (AID 488980); note: series mostly up to about 58 µM
Chain of Thyrotropin receptor (Homo sapiens) (P16473 whole entry, looked up): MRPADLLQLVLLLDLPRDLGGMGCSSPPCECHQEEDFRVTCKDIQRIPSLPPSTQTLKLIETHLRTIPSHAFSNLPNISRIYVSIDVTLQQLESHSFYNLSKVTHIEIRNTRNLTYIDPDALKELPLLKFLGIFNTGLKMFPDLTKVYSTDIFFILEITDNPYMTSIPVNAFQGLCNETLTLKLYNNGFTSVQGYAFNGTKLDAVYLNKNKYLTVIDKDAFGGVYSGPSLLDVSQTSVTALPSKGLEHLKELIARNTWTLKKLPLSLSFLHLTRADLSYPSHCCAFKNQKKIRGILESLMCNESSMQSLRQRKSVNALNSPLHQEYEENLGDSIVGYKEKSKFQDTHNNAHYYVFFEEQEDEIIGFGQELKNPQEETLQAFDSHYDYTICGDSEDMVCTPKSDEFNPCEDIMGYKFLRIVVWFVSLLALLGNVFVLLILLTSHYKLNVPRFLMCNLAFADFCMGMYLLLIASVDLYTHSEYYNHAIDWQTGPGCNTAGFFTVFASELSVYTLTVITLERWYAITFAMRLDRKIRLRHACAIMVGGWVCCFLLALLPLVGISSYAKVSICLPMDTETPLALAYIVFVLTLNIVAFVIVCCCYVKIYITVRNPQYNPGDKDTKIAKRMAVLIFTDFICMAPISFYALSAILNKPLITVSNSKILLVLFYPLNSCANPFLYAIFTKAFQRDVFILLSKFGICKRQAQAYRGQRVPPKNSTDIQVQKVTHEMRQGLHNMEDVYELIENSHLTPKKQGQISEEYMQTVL
Summary of the method: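 Readout is cAMP by HTRF competition between cellular cAMP and cAMP-d2 for a cryptate-labelled antibody. Antagonism was assessed in TSHR-transfected HEK293 cells stimulated with 4 nM TSH (EC80, final) in the presence of RO 20-1724.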

[12] = molecular target: D(1A) dopamine receptor (Homo sapiens) (UniProt P21728); test: HTS Assay for Allosteric Agonists of the Human D1 Dopamine Receptor: Primary Screen for Agonists (AID 488981)
Chain of D(1A) dopamine receptor (Homo sapiens) (P21728 whole entry, looked up): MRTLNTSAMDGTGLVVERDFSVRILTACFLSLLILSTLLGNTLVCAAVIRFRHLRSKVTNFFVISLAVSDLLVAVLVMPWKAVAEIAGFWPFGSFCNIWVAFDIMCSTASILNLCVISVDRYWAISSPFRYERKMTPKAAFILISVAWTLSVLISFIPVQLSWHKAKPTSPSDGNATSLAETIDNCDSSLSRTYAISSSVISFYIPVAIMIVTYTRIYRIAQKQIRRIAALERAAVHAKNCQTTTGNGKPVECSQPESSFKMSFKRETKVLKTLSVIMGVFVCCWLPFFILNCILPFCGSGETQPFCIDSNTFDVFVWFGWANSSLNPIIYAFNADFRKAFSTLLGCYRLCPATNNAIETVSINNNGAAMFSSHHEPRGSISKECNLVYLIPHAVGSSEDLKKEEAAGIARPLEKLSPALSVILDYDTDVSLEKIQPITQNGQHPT
Summary of the method: (§1)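 Tetracycline-induced HEK293 Trex D1 cells with forced coupling to calcium, loaded with no-wash calcium dye; kinetic fluorescence read 180 s after compound addition for agonism, then a further 180 s after an EC20 dopamine challenge for potentiation.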

[13] = molecular target: D(1A) dopamine receptor (Homo sapiens) (UniProt P21728); test: HTS Assay for Allosteric Agonists of the Human D1 Dopamine Receptor: Primary Screen for Potentiators (AID 488982)
Summary of the method: as §1

[14] = Validation screen for small molecules that induce genotoxicity in human embryonic kidney (HEK293T) cells expressing luciferase-tagged ELG1 (AID 493106)
Summary of the method: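 HEK293T cells expressing luciferase-tagged ELG1, 2,000 cells/well, exposed to compound 16 hr at 37 °C, 5% CO2. Luciferase read after ONE-Glo, 30 min at room temperature; increased signal indicates genetic stress.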

[15] = molecular target: Thyrotropin-releasing hormone receptor (Homo sapiens) (UniProt P34981); test: qHTS for Small Molecule Agonists and Allosteric Enhancers of Human TRH Receptor: Validation Screen for Agonists (AID 493127;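 active = calcium activation more than 3 SD above the typical response in the agonist read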); conditions: TRH receptor agonist cell assay; at 2 µM; stronger effect = higher value
Chain of Thyrotropin-releasing hormone receptor (Homo sapiens) (P34981 whole entry, looked up): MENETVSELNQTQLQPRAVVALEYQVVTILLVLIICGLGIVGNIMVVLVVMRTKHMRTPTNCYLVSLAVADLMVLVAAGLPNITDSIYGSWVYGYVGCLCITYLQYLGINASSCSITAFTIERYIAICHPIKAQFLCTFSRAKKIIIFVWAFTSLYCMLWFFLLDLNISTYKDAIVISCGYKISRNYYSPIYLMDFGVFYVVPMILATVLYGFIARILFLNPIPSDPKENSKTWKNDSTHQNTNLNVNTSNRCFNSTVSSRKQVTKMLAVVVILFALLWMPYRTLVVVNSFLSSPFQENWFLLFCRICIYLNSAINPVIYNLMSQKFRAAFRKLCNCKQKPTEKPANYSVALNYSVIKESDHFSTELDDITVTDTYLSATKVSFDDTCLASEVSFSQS
Summary of the method: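 TRHR cells loaded with fluo-8 calcium dye; FDSS kinetic fluorescence (Ex 480/Em 530) read at 1 s/cycle after 23 nL compound addition. Agonist-mode calcium response recorded before the 10 nM TRH (EC20) addition.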

[16] = Nrf2 qHTS screen for inhibitors: Validation (AID 493153; active = well fitted inhibition curve with a large enough effect in the main read-out, with a control signal flat, not every such curve was filed as active; note: potency is the fitted concentration of half-maximal effect); conditions: Potency: luciferase luminescence; viability change: measured here: cytotoxicity max response
Summary of the method: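 A549 cells carrying ARE-firefly luciferase reporter, 5000 cells/well in 5% FBS OPTI-MEM, treated with compound over a concentration series for 18-24 h at 37 C. Luciferase luminescence gave Nrf2 activity; CellTiter-Fluor fluorescence gave viability.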

[17] = qHTS for Inhibitors of Cell Surface uPA Generation: Validation Assay (AID 493164)
Summary of the method: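 RAW 264.7 cells (4000/well) were plated overnight, then exposed for 18 h at 37 C, 5% CO2 to compounds in a 7-point 1:5 titration (2.45 nM–38.3 uM final). Intracellular ATP was read by ATP-Lite luminescence.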

[18] = Quantitative high throughput screen for delayed death inhibitors of the malarial parasite plastid, 96 hour incubation (AID 488745); note: nearly all actives have a fitted effect of over 70% in size; note: potency is the fitted concentration of half-maximal effect
Summary of the method: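 Luciferase-expressing P. falciparum in erythrocytes (2% hematocrit, 0.1% parasitemia) incubated with compound for 96 h at 37 C, 5% CO2, in RPMI 1640 with 0.5% Albumax. Growth inhibition read as decreased luminescence.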

[19] = Quantitative high throughput screen for delayed death inhibitors of the malarial parasite plastid, 48 hour incubation (AID 488752); note: nearly all actives have a fitted effect of over 65% in size; note: potency is the fitted concentration of half-maximal effect
Summary of the method: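 Erythrocytes infected with firefly luciferase-expressing P. falciparum (2% hematocrit, 0.1% parasitemia) cultured with compound for 48 h at 37 C, 5% CO2, in RPMI 1640/0.5% Albumax. Growth inhibition read as loss of luminescence.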

[20] = molecular target: ATP-dependent 6-phosphofructokinase (Trypanosoma brucei brucei) (UniProt O15648); test: qHTS Assay to Find Inhibitors of T. brucei phosphofructokinase: hit validation (AID 492961);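 note: luminescence reports ADP formed as PFK phosphorylates fructose-6-phosphate with ATP; series mostly up to about 51 µM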
Summary of the method: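 Inhibition of parasite PFK is measured as reduced ADP formation, quantified via luciferase after ATP depletion. Assay used 0.1 mM ATP, 0.5 mM F6P, 1.25 nM enzyme, 45 min incubation.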

Cn1cnc2c(NCc3ccccc3)nc(NCCO)nc21
outcome [1]: inactive | outcome [2]: inactive | outcome [3]: inactive | Potency [4]: inactive | outcome [5]: inactive | Potency [6]: inactive | Potency [7]: inactive | Potency [8]: inactive | outcome [9]: inactive | outcome [10]: inactive | outcome [11]: inactive | outcome [12]: inactive | outcome [13]: inactive | outcome [14]: inactive | activation [15]: 0.188% (inactive) | Potency [16]: inactive | viability change [16]: 8.36% | outcome [17]: inactive

NC(N)=NCCCCN=C(N)N
outcome [1]: inactive | outcome [2]: inactive | outcome [3]: inactive | Potency [4]: inactive | Potency [18]: inactive | Potency [19]: inactive | outcome [5]: inactive | Potency [6]: inactive | Potency [7]: inactive | Potency [8]: inactive | outcome [9]: inactive | outcome [10]: inactive | outcome [11]: inactive | outcome [12]: inactive | outcome [13]: inactive | outcome [14]: inactive | activation [15]: 0.938% (inactive) | Potency [16]: inactive | viability change [16]: 2.98% | outcome [17]: inactive

CN(C)c1cc2c(Nc3ccc4c(cnn4Cc4ccccc4)c3)ncnc2cn1
outcome [1]: inactive | outcome [3]: inactive | Potency [18]: 7.38 µM (active) | Potency [19]: 4.65 µM (active) | outcome [5]: inactive | Potency [6]: inactive | Potency [7]: inactive | outcome [9]: inactive | outcome [10]: inactive | outcome [11]: inactive | outcome [12]: inactive | outcome [13]: inactive | outcome [14]: inactive | activation [15]: 2.12% (inactive) | outcome [17]: inactive

CCN(CC)CCNC(=O)c1ccc(NS(C)(=O)=O)cc1
outcome [1]: inactive | outcome [2]: inactive | outcome [3]: inactive | Potency [4]: inactive | outcome [5]: inactive | Potency [6]: inactive | Potency [7]: inactive | Potency [8]: inactive | outcome [9]: inactive | outcome [12]: inactive | outcome [13]: inactive | outcome [14]: inactive | Potency [16]: inactive | viability change [16]: 5.75% | outcome [17]: inactive

CC(C)N(CCC(=O)c1ccc2ccccc2c1)Cc1ccccc1
outcome [1]: inactive | outcome [3]: inactive | Potency [4]: 13.5 µM (active) | Potency [18]: inactive | Potency [19]: inactive | outcome [5]: inactive | Potency [6]: 7.52 µM (active) | Potency [7]: 28.2 µM (active) and inactive | Potency [8]: 44.7 µM (active) | outcome [9]: inactive | outcome [11]: inactive | outcome [12]: inactive | outcome [13]: inactive | outcome [14]: inactive | activation [15]: 3.12% (inactive) | Potency [16]: inactive | viability change [16]: -0.356% | outcome [17]: inactive

CCCCCCCCCCCCCC[N+](C)(C)C
outcome [20]: inactive

O=[N+]([O-])c1ccc(-c2nc(-c3ccc(F)cc3)c(-c3ccncc3)[nH]2)cc1
outcome [1]: inactive | outcome [3]: inactive | Potency [4]: inactive | Potency [19]: 10.4 µM (active) | outcome [5]: inactive | Potency [6]: inactive | Potency [7]: 22.4 µM (active) and inactive | Potency [8]: 31.6 µM (active) | outcome [9]: inactive | outcome [10]: inactive | outcome [11]: inactive | outcome [12]: inactive | outcome [14]: inactive | activation [15]: 4.88% (inactive) | Potency [16]: 16.4 µM (active) | viability change [16]: -1.66% | outcome [17]: inactive

COC(=O)C1=CO[C@@H](O)[C@@H]2C(CO)=CC[C@H]12
outcome [1]: inactive | outcome [2]: inactive | outcome [3]: inactive | Potency [4]: inactive | Potency [6]: inactive | Potency [7]: inactive | Potency [8]: inactive | outcome [9]: inactive | outcome [12]: inactive | outcome [13]: inactive | outcome [14]: inactive | Potency [16]: inactive | viability change [16]: -6.84% | outcome [17]: inactive

CC(NCCC(c1ccccc1)c1ccccc1)c1ccccc1 (centres undefined)
outcome [20]: inactive

O=C1NC(=O)/C(=C/c2ccc3c(c2)OC(F)(F)O3)S1
outcome [1]: inactive | outcome [3]: inactive | Potency [4]: inactive | outcome [5]: inactive | Potency [6]: inactive | Potency [7]: inactive | outcome [9]: inactive | outcome [12]: inactive | outcome [13]: inactive | Potency [16]: inactive | viability change [16]: -9.96% | outcome [17]: inactive

Nc1ncnc2n[nH]c(Nc3ccc(F)cc3)c12
outcome [1]: inactive | outcome [2]: inactive | outcome [3]: inactive | Potency [4]: inactive | outcome [5]: inactive | Potency [6]: inactive | Potency [7]: inactive | Potency [8]: inactive | outcome [9]: inactive | outcome [12]: inactive | outcome [13]: inactive | outcome [14]: inactive | outcome [17]: inactive
